{"source": "PubChem BioAssay (NCI)", "note": "Compounds without any hit were thinned out: in the full panel of roughly 83,000, 20% have a hit.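 Each cell line was grown in a 96-well plate and treated with one concentration of compound for 48 hours. Values below 10 were considered active.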 Values without a mark were called inactive. The source made the active and inactive calls."}
{"test_system": "786-0 renal", "assay": "NCI-60 one-dose screen, 48 h (100 = growth as untreated, 0 = no growth, -100 = all killed)", "details": "10 µM"}
{"smiles": "COc1cc2c(cc1NC(=O)C(Cl)Cl)-c1ccc(NC(=O)C(Cl)Cl)cc1C2", "growth": "48.4%"}
{"smiles": "CC1OC2CC(=O)OC2C2=C1C(=O)c1c(O)c3c(c(O)c1C2=O)C1CC(O)C3(O)C(C)O1", "note": "(stereo not drawn)", "growth": "-12.3% (active)"}
{"smiles": "COc1cc(-c2csc(NC(=O)Nc3ccc(Cl)c(C(F)(F)F)c3)n2)cc(OC)c1OC", "growth": "-12.4% (active)"}
{"smiles": "COc1cc2cc(Oc3ccc(NC(=O)Nc4ccc(C(F)(F)F)cc4)cc3)c(C)nc2cc1OC", "growth": "74.9%"}
{"smiles": "COc1ccc(/C=C/C(=O)C(=O)/C=C/c2ccc(OC)c(OC)c2)cc1OC", "growth": "3.43% (active)"}
{"test_system": "COLO 205 colon", "assay": "NCI-60 one-dose screen, 48 h (100 = growth as untreated, 0 = no growth, -100 = all killed)", "details": "10 µM"}
{"smiles": "C[n+]1c2ccccc2nc2ccccc21", "growth": "-25.3% (active)"}
{"smiles": "C=CCn1c(SCC(=O)Nc2ccc(C(=O)/C=C/c3ccc(OC)cc3)cc2)nnc1-c1ccc(OC)c(OC)c1", "growth": "114%"}
{"smiles": "Cc1n[nH]c(C)c1N=Nc1cccc2c1C(=O)c1ccccc1C2=O", "growth": "104%"}
{"smiles": "CC[C@H]1OC(=O)[C@H](C)[C@@H](O[C@H]2C[C@@](C)(OC)[C@@H](O)[C@H](C)O2)[C@H](C)[C@@H](O[C@@H]2O[C@H](C)C[C@H](N(C)C)[C@H]2O)[C@](C)(OC)C/C(C)=C2/O[C@@]1(C)C=C2C", "growth": "-47.3% (active)"}
{"smiles": "CCOC(=O)CN(c1sc(C)c(C)c1C(=O)OCC)S(=O)(=O)c1ccc(C)cc1", "growth": "108%"}
{"smiles": "Cc1noc(C)c1CSc1ccccc1C(=O)N1CCN(c2cccc(C(F)(F)F)c2)CC1", "growth": "74.2%"}
{"smiles": "O=C(CCCSc1nc(-c2ccccc2)cc(-c2ccc(Cl)cc2)n1)NO", "growth": "10.1%"}
{"smiles": "O=C(Nc1ccc(F)cc1)c1cc2ccccc2cc1O", "growth": "95.5%"}
{"smiles": "COc1ccc(-c2cc(-c3ccccc3)nc(SCCCCCCC(=O)NO)n2)cc1", "growth": "44.8%"}
{"smiles": "COc1cc2c(cc1NC(=O)C(F)(F)F)-c1ccc(NC(=O)C(F)(F)F)cc1C2", "growth": "112%"}
{"smiles": "S=C(NCc1ccccc1)NCc1ccccc1", "growth": "107%"}
{"smiles": "NNC(=O)Oc1c(Cl)cc(Cl)cc1[N+](=O)[O-]", "growth": "110%"}
{"smiles": "Cc1c(Cl)cccc1NC(=O)CN1CCOCC1", "growth": "108%"}
{"smiles": "O=C1c2ccccc2C(=O)N1CCCCNc1ccccc1", "growth": "114%"}
{"smiles": "COc1ccc2c(c1)CC=C1[C@@H]2CC[C@]2(C)C(=O)/C(=N/O)C[C@@H]12", "growth": "103%"}
{"smiles": "CC(C)(C)OC(=O)CN1CCc2c(sc3ncnc(N/N=C/c4ccccc4Br)c23)C1", "growth": "62.1%"}
{"smiles": "COc1cc(/C=C/c2cc(/C=C/c3ccc(O)c(OC)c3)n(C(=O)Nc3ccccc3Cl)n2)ccc1O", "growth": "-73.5% (active)"}
{"smiles": "O=C(CSc1nnc(-c2ccc(Cl)cc2)o1)Nc1ccc(C(=O)/C=C/c2ccc(Cl)cc2)cc1", "growth": "117%"}
{"smiles": "Nc1nc(Cn2c(-c3nonc3N)nc3ccccc32)nc(N2CCCCC2)n1", "growth": "94.4%"}
{"smiles": "CC(C)N(CCOc1ccc(-c2nc3sccn3c2-c2ccnc(S(C)(=O)=O)n2)cc1)C(C)C", "growth": "86.8%"}
{"smiles": "O=C1CSC(=S)N1/N=C/c1ccc(Cl)s1", "growth": "107%"}
{"smiles": "CCN(CC)CCOC(=O)c1cc(OCc2ccccc2)c(OCc2ccccc2)c(OCc2ccccc2)c1", "growth": "62.1%"}
{"smiles": "CNC(=O)c1cc(Oc2ccc3c(c2)sc2nc(-c4ccc(N)cc4)cn23)ccn1", "growth": "-11.1% (active)"}
{"smiles": "COc1ccc(-c2cc(-c3ccc(Cl)cc3)nc(SCCCCCCC(=O)NO)n2)cc1OC", "growth": "66.4%"}
{"smiles": "O=C(O)COc1c(Cl)cc([N+](=O)[O-])cc1Cl", "growth": "102%"}
{"smiles": "COC(=O)C1(O)NC(=C(C#N)C#N)C(C#N)=C1C(=O)c1ccc(OC)c(OC)c1", "note": "(stereo not drawn)", "growth": "120%"}
{"smiles": "COc1ccc(C2=Cn3c(CCC(=O)c4nc5ccccc5[nH]4)nnc3SC2)cc1", "growth": "123%"}
{"smiles": "COc1cc2cc(Oc3ccc(NC(=O)c4cc(C(F)(F)F)cc(C(F)(F)F)c4)cc3)c(C)nc2cc1OC", "growth": "51.7%"}
{"smiles": "Oc1ccc(/C=N/N=C2c3ccccc3-c3ccccc32)c(O)c1", "growth": "88%"}
{"smiles": "COc1cccc(C2C(C#N)=C(N)Oc3cc(N)ccc32)c1", "note": "(stereo not drawn)", "growth": "18.1%"}
{"smiles": "COc1ccc(C(c2ccc(OCCN(C)C)cc2)c2cc3ccccc3c3ccccc23)cc1", "note": "(stereo not drawn)", "growth": "-50.6% (active)"}
{"smiles": "Clc1nc2ccc(Br)cc2cc1-c1nc2ccccc2[nH]1", "growth": "107%"}
{"smiles": "Cc1cccc(N=Cc2ccccc2O)c1C", "growth": "106%"}
